Where “and” joins values, the source holds several entries; their conditions need not be identical. Equal entries are not always repeated. Inconclusive results are not listed. A call without a number means that no potency is given here. Calls of active or inactive are those of the source. The call rests on the fitted dose curve; in most records, active means well fitted cell-killing curve with a large enough effect in the repeat runs; inconclusive means weak or mixed curves, or effect the other way; inactive means flat fitted curve, though single readings scatter.
Assay: qHTS assay to identify small molecule antagonists of the androgen receptor (AR) signaling pathway using the MDA cell line - cell viability counter screen (AID 743041; further: nearly all actives have a fitted effect of over 45% in size)
Details: MDA-kb2 viability, CellTiter-Fluor, 16 h, cells co-treated with R1881 androgen agonist; series mostly up to 70.3 µM
Description: National Center for Advancing Translational Sciences [NCATS]
NIH Chemical Genomics Center [NCGC]
U.S. Environmental Protection Agency [EPA]
National Institutes of Environmental Health Sciences [NIEHS]
National Toxicology Program [NTP]
U.S. Food and Drug Administration [FDA]
Androgen receptor (AR), a nuclear hormone receptor, plays a critical role in AR-dependent prostate cancer and other androgen related diseases. Endocrine disrupting chemicals (EDCs) and their interactions with steroid hormone receptors like AR may cause disruption of normal endocrine function as well as interfere with metabolic homeostasis, reproduction, developmental and behavioral functions. To identify the compounds that inhibit AR signaling, MDA-kb2 AR-luc cell line (from ATCC, deposited by Wilson et al.) was used to screen the Tox21 10K compound library. MDA-kb2 AR-luc cell line is human breast carcinoma cell line that was stably transfected with a luciferase reporter gene under control of the MMTV promoter containing response elements for both androgen receptor (AR) and glucocorticoid receptor (GR). The cytotoxicity of the Tox21 compound library against the MDA-kb2 AR-luc cell line was tested in parallel by measuring the cell viability using CellTiter-Fluor assay (Promega, Madison, WI) in the same wells.
Tox21 Assay Protocol Summary:
MDA-kb2 AR-luc cells were dispensed at 3,000 cells/4 uL/well of culture medium into white wall/solid-bottom 1536-well plates using a Multidrop Combi (ThermoFisher Scientific, Waltham, MA) dispenser. After the assay plates were incubated at a 37C and 0% CO2 for 5 hr, 23 nL of compounds dissolved in DMSO, positive controls or DMSO only was transferred to the assay plate by a Pintool station (Kalypsys, San Diego, CA), followed by addition of 1 uL of agonist (R1881) in culture medium using a Bioraptr Flying Reagent Dispenser (FRD) workstation (Beckman Coulter, Indianapolis, IN, USA). The plates were incubated at a 37C and 0% CO2 for 16 h. After 15.5 h incubation, 1uL of CellTiter-Fluor reagent (Promega) was added using a Bioraptr FRD to each plate for measuring cytotoxicity. The fluorescence intensity was quantified on a ViewLux plate reader (PerkinElmer, Shelton, CT) following 30 min incubation at 37C and 0% CO2.
For `CCCCCCCCCCCC(=O)OCC(C)OC(=O)CCCCC(=O)O` (stereo not given), the Potency was “inactive”.
In the case of `COCCOc1cc2cc(C(=O)NC3CCN(C(C)C)CC3)n(CC(=O)Nc3ccc(Cl)cn3)c2cn1`, the Potency is reported as “inactive”.
For `COc1cc(S(=O)(=O)O)c(C)cc1N=Nc1c(O)ccc2cc(S(=O)(=O)O)ccc12`, the Potency was 24.3 µM (active).
In the case of `Nc1nc2c(ncn2COCCO)c(=O)[nH]1`, the Potency is reported as “inactive”.
For `O=C(O)c1cc(-c2ccc(F)cc2F)ccc1O`, the Potency was “inactive”.
In the case of `CCCCC(CC)CN1CN(CC(CC)CCCC)CC(C)(N)C1` (stereo not given), the Potency is reported as “inactive”.
In the case of `OC[C@@H](O)[C@@H](O)CO`, the Potency is reported as “inactive”.
With `Cc1cccc(C(=O)O)c1O` the Potency was “inactive”.
In the case of `C=C(CC)C(=O)c1ccc(OCC(=O)O)c(Cl)c1Cl`, the Potency is reported as 54.1 µM (active).
With `Nc1cc(Cl)c(O)c(Cl)c1` the Potency was “inactive”.
With `CCCCOC(=O)CC` the Potency was “inactive”.
With `Nc1nc(N)nc(-c2cc(Cl)ccc2Cl)n1` the Potency was “inactive”.
In the case of `C=CCn1c(=O)n(CC=C)c(=O)n(CC=C)c1=O`, the Potency is reported as “inactive”.
For `C=Cc1ccccc1C=C`, the Potency was “inactive”.
For `CC1(C)CCC[C@]2(C)[C@H]3CCO[C@]3(C)CC[C@@H]12`, the Potency was “inactive”.
With `CC1=Nc2ccccc2C1(C)C` the Potency was “inactive”.
With `CCCCCCCC/C=C\CCCCCCCCN` the Potency was “inactive”.
For `CC(C)OC(=O)C(O)(CC(=O)O)CC(=O)O`, the Potency was “inactive”.
With `COc1ccc(NC(=O)CC(C)=O)cc1` the Potency was “inactive”.
In the case of `CCOC(=O)NNc1ccc(N(CC)CC(C)O)nn1` (stereo not given), the Potency is reported as “inactive”.
For `CC(C)Cn1cnc2c(N)nc3ccccc3c21`, the Potency was “inactive”.
In the case of `[Cu+]`, the Potency is reported as “inactive”.
In the case of `CNC(=O)c1ccccc1Sc1ccc2c(/C=C/c3ccccn3)n[nH]c2c1`, the Potency is reported as “inactive”.
With `CCO[C@@H]1O[C@H](C(COCc2ccccc2)OCc2ccccc2)[C@H](OCc2ccccc2)[C@H]1O` (stereo not given in full) the Potency was “inactive”.
In the case of `CCn1c2ccccc2c2cc([N+](=O)[O-])ccc21`, the Potency is reported as “inactive”.
With `O[C@@H]([C@H](O)[C@H](O)CBr)[C@H](O)CBr` the Potency was “inactive”.
In the case of `O=C(O)CCN(C1(C(=O)NO)CCCC1)S(=O)(=O)c1ccc(Oc2ccc(F)cc2)cc1`, the Potency is reported as “inactive”.
With `Sc1nc2ccccc2s1` the Potency was “inactive”.
For `O=C1CCCCCCCCCCCCCCCO1`, the Potency was “inactive”.
In the case of `CCCCCC/C=C\CCCCCCCC(=O)O`, the Potency is reported as “inactive”.
For `O=C(Oc1ccccc1)Oc1ccccc1`, the Potency was “inactive”.
In the case of `CC[C@H](C)COC(=O)/C=C/c1ccc(N=Cc2ccc(OC)cc2)cc1`, the Potency is reported as “inactive”.
With `CC(C)(C)C1CCC(=O)CC1` the Potency was “inactive”.
For `Oc1c(I)cc(Cl)c2cccnc12`, the Potency was “inactive”.
For `OC/C=C/CO`, the Potency was “inactive”.
With `CN(C)c1ccc(C(=C2C=CC(=[N+](C)C)C=C2)c2ccc(N(C)C)cc2)cc1` the Potency was 3.35 µM (active) and 7.66 µM (active) and 4.33 µM (active).
For `Nc1ccc(C(=O)O)c(O)c1`, the Potency was “inactive”.
In the case of `CN(C)Cc1cc(C(C)(C)C)c(O)c(C(C)(C)C)c1`, the Potency is reported as “inactive”.
With `Cc1c(C)c2c(c(C)c1O)CC[C@@](C)(CCC[C@H](C)CCC[C@H](C)CCCC(C)C)O2` the Potency was “inactive”.
In the case of `C/C=C/C=C/COC(=O)C(C)C`, the Potency is reported as “inactive”.
Potency means the concentration at half of the fitted maximal effect.
